PubChem BioAssay (Tox21)
Values without a mark were called inactive. The source made the active and inactive calls. Calls come from the whole dose curve; as a rule, active = well fitted curve in the direction sought with a large enough effect in the repeat runs; inconclusive = weak or mixed curves; inactive = flat fitted curve, though single readings scatter. Non-standard residues stand in square brackets, D forms with d. Residues, ends and D or L forms follow the SMILES beside them. *: point of attachment. Sta = CC(C)C[C@H](N)[C@@H](O)CC(=O)O; Isovaleryl = CC(C)CC(=O)*
% is set by controls: 0 for no effect and ±100 for the full control effect.

Test: qHTS assay to test for compound auto fluorescence at 460 nm (blue) in HEK293 cells (AID 720678)
Conditions: blue autofluorescence 405/460 nm; series mostly up to 91.3 µM
Summary of the method: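 HEK293, 2,000 cells/well, 10% dialyzed FBS; attach 4-5 hr 37C; pin compound or DMSO; o/n 37C/5% CO2; fluorescence 405/460 nm; triamterene-equivalent units.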
For `COc1cnc(NS(=O)(=O)c2ccc(N)cc2)nc1`, the fluorescence, % of triamterene was 0.0096% [at 18.6 µM]. For `CCCCCCCCOCCC#N`, the outcome was “inactive”. For `NC[C@H]1O[C@H](O[C@H]2[C@H](O)[C@@H](O[C@H]3O[C@H](CO)[C@@H](O)[C@H](N)[C@H]3O)[C@H](N)C[C@@H]2N)[C@H](N)[C@@H](O)[C@@H]1O`, the outcome was “inactive”. For `C=CCOC(=O)CCCCCCCC`, the outcome was “inactive”. Work on `CC(C)(Sc1cc(C(C)(C)C)c(O)c(C(C)(C)C)c1)Sc1cc(C(C)(C)C)c(O)c(C(C)(C)C)c1` yielded a fluorescence, % of triamterene of -0.428% [at 18.6 µM]. With `CC(=O)c1c(C)cc(C(C)(C)C)cc1C` the outcome was “inactive”. With `Nc1cc(S(=O)(=O)O)ccc1O` the outcome was “inactive”. With `O=C(O)Cc1ccccc1Oc1ccc(Cl)cc1Cl` the outcome was “inactive”. With `CCCCCCCCC1CO1` (centres undefined) the outcome was “inactive”. For `N=C(N)N`, the outcome was “inactive”. For `COC(=O)c1ccc(C(=O)O)cc1`, the outcome was “inactive”. With `CC(C)CC(=O)N[C@H](C(=O)N[C@H](C(=O)N[C@@H](CC(C)C)[C@@H](O)CC(=O)N[C@@H](C)C(=O)N[C@@H](CC(C)C)[C@@H](O)CC(=O)O)C(C)C)C(C)C` (Isovaleryl-VV[Sta]A[Sta]-OH) the outcome was “inactive”. With `Cc1ccc(O)c([N+](=O)[O-])c1` the outcome was “inactive”. With `Cc1ccc(NC(N)=O)cc1` the outcome was “inactive”. In the case of `CCOCCOCCOC(C)=O`, the outcome is reported as “inactive”. For `CCCCCCCCCCCCCC(=O)OCC`, the outcome was “inactive”. Work on `C[C@@H]1CC[C@@]2(OC1)O[C@H]1C[C@H]3[C@@H]4CC[C@H]5C[C@@H](O)CC[C@]5(C)[C@H]4CC(=O)[C@]3(C)[C@H]1[C@@H]2C` yielded a fluorescence, % of triamterene of 0.0136% [at 18.6 µM]. In the case of `CC(=O)Nc1ccc(S(=O)(=O)Nc2cc(C)on2)cc1`, the outcome is reported as “inactive”. For `C=CCn1cc[n+](C)c1`, the outcome was “inactive”. For `CCCC[O][Al]([O]CCCC)[O]CCCC`, the outcome was “inactive”. In the case of `CCOC(=O)CC`, the outcome is reported as “inactive”. In the case of `OCCC(F)(F)C(F)(F)C(F)(F)C(F)(F)C(F)(F)C(F)(F)F`, the outcome is reported as “inactive”. For `C[n+]1ccccc1/C=N/O`, the fluorescence, % of triamterene was -0.0874% [at 18.6 µM]. With `c1coc(Cn2cccc2)c1` the outcome was “inactive”. In the case of `CCCCC(CC)COC(=O)CC#N` (centres undefined), the outcome is reported as “inactive”. In the case of `CC(C)c1cc(C(C)C)cc(C(C)C)c1`, the outcome is reported as “inactive”. With `CCOC(=O)[C@H](CCc1ccccc1)N[C@H]1CS[C@H](c2cccs2)CN(CC(=O)O)C1=O` the outcome was “inactive”. In the case of `COc1cc(OC)cc(OC)c1`, the outcome is reported as “inactive”. For `O=C(O)COc1ccc2ccccc2c1`, the outcome was “inactive”. For `Cc1cccc(N)n1`, the outcome was “inactive”. In the case of `O=C(c1ccccc1)c1cccc(O)c1`, the outcome is reported as “inactive”. With `CCCCCCCC(=O)N(C)C` the outcome was “inactive”. With `CC/C=C\CCOC(=O)c1ccccc1` the outcome was “inactive”. With `CCCOc1ccc(C(=O)OCCN(CC)CC)cc1N` the outcome was “inactive”.
